GPT2 inh = Primary qHTS assay for inhibitors of Glutamate pyruvate transaminase 2 (GPT2); Alanine aminotransferase 2 (Homo sapiens), Q8TD30; Recombinant GPT2, coupled pyruvate oxidase/HRP Amplex Red fluorescence; Potency, µM (doses to about 57.7 µM), for inactives: top-dose activity change, negative = inhibition, hits mostly inhibitors; 100,000 tested, 0.25% active; AID 1671188, 2021; note: nearly all actives have a fitted effect of over 60% in size
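Inhibition is scored from Amplex Red fluorescence generated when pyruvate oxidase and HRP act on pyruvate released by GPT2. Reactions contain 10ng/uL enzyme, 250uM a-KG and 2mM L-alanine and run 30 min at room temperature.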
3T3 cytotox = Cytotoxic Profiling in NIH 3T3 Cell Line of Diverse Libraries Using Quantitative High-Throughput Screening | 94,000 tested, 4.3% active | Potency, µM (highest dose often 96.7 µM), inactives show at the highest dose activity change, negative = cytotoxicity, most hits filed as inhibitors | NIH 3T3 viability, CellTiter-Glo ATP luminescence, 48-72 h; note: nearly all actives have a fitted effect of over 55% in size
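Luminescent ATP readout (CellTiter-Glo, 10 min RT) after 48 or 72 hr compound exposure of NIH 3T3 cells seeded at 400 cells/well in 1536-well format; quantitative HTS.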
HEK293 tox = Cytotoxic Profiling in HEK 293 Cell Line of Diverse Libraries Using Quantitative High-Throughput Screening. HEK 293 viability, ATP luminescence (CellTiter-Glo), 48-72 h. Potency, µM (series often up to 115 µM), for inactives: top-dose activity change, negative = cytotoxicity, hits mostly inhibitors. 94,000 tested, 6.6% active. AID 1345083, 2018; note: nearly all actives have a fitted effect of over 60% in size
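Read-out: CellTiter-Glo ATP luminescence. Cells: HEK 293, 250 cells/well. Exposure: 48 or 72 hr, 37 degree Celsius.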
hNpr1 antagonist = Natriuretic polypeptide receptor (hNpr1) antagonism - Primary qHTS; 76,000 tested, 1.6% active; Potency, µM (highest dose often 46.3 µM), for inactives: at the highest dose activity change, negative = inhibition, actives largely listed as inhibitors; Atrial natriuretic peptide receptor 1 (Homo sapiens), P16066; HEK293 hNpr1 GloSensor cGMP, ANP-stimulated luminescence; calls by dose curve; note: nearly all actives have a fitted effect of over 60% in size
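Compound pre-incubated 30 min at room temperature on GloSensor-loaded HEK293 cells stably carrying hNpr1 and the pGS-40F cGMP biosensor. Stimulation uses hNppA at 0.1 nM final; luminescence is taken at baseline and 20 min post-agonist.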
FLuc inh = Firefly luciferase inhibition profiling of diverse chemical library using quantitative high-throughput screening; Luciferin 4-monooxygenase (Photinus pyralis), P08659; AID 1347043, 2019; Potency, µM (top dose mostly 115 µM), actives largely listed as inhibitors; purified P. pyralis luciferase, luminescence, biochemical; 76,000 tested, 2.5% active; note: nearly all actives have a fitted effect of over 65% in size
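Purified P. pyralis luciferase (10nM final) in 50mM Tris acetate pH 7.5, 10mM Mg acetate, 0.01% Tween-20, 0.05% BSA with 10uM D-luciferin and 10uM ATP. Compounds titrated qHTS. Luminescence imaged on CCD.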
Numbers without * were called inactive; i = inactive; ? = inconclusive; · = no result given; ! = not confirmed by another sample; [ ] = remark or other dose. Compounds with a hit are over-represented: about 10% of the library has one in this group of screens. Unless noted, calls come from the whole dose curve; as a rule, active = well fitted curve in the direction sought with a large enough effect; inconclusive = small, poorly fitted or top-dose-only effect, or another doubt; inactive = no such curve, though single readings can be large; an effect the other way counts as inactive or inconclusive. % is set by controls: 0 for no effect and ±100 for the full control effect; potency is the fitted concentration of half-maximal effect.

SMILES	GPT2 inh	3T3 cytotox	HEK293 tox	hNpr1 antagonist	FLuc inh
Cc1ccc(CC(=O)N2CCN(c3cc(-c4cccs4)[nH]n3)CC2)cc1	i	?	?	-21%	i
COc1cccc(-c2nnnn2[C@H]2CO[C@H]3[C@@H]2OC[C@@H]3NC(=O)c2ccccc2C(=O)O)c1	-29%	-7%	-1%	4%	i
O=C(c1ccccc1Cl)N1CCC(C(=O)N2CCCC(c3nc4ccncc4[nH]3)C2)CC1 (stereo not given)	i	-27%	2%	·	·
O=C(NCc1cccnc1N1CCOCC1)c1n[nH]c2c1CCCC2	-3%	i	11%	-7%	i
OC(c1cccc(C(F)(F)F)c1)c1nc(Nc2ccc(F)cc2F)n[nH]1 (stereo not given)	3%[88.5 µM]	71µM*	79µM*	-26%[70.6 µM]	i
COc1ccc(/C=C/c2ccc3c(c2)C(=O)N2CC[C@H](NC(=O)c4cnccn4)[C@H]2C(=O)N3)cc1	4%	-4%	-6%	-1%	7.9µM*
C[C@H]1CCCN1C(=O)c1nnc(CNCc2cccc(Cl)c2)n1-c1ccccc1	0%[88.5 µM]	?	?	-6%[70.6 µM]	i
OCC1(Cc2cccc(Cl)c2)CCCN(Cc2nc(-c3ccc(F)cc3)cs2)C1 (stereo not given)	?	?	79µM*	-23%	i
COc1ncccc1CN1CCCC12Cc1ccccc1CNC2=O (stereo not given)	i	-25%	?	·	·
Cc1ccc(C(=O)N2CCC3(CC2)CC(c2cccc(C(F)(F)F)c2)=NO3)cc1	?	?	45µM*!	-26%	i
Cc1ccc(CC(=O)N2CCC(c3n[nH]c(=O)n3-c3ccc(C)cc3)CC2)cc1	i	?	4%	-7%	i
Cc1ccc(CNC(=O)N2CCCCCC2c2nc(-c3ccccc3)no2)cc1 (stereo not given)	i	?	?	·	·
COc1cccc(Nc2nc(-c3c(C)noc3C)cc3cc(CN(C)C)oc23)c1	i	45µM*	45µM*	1%[70.6 µM]	i
Cc1noc2c(NCCCn3ccnc3)cc(-c3ccccn3)nc12	-1%[88.5 µM]	25µM*	-23%[172 µM]	1%[70.6 µM]	i
CCCCOc1c(CNC(C)c2ncccc2C)cccc1OC (stereo not given)	-21%[11.5 µM]	28µM*	40µM*	-13%	i
COC1CN(c2cccc(F)c2)C12CCN(S(=O)(=O)c1cccs1)CC2 (stereo not given)	5%	?	18µM*	·	·
O=C(C1CCN(Cc2ccccc2-c2cccnc2)CC1)N1CCCC1	-5%[88.5 µM]	-23%[138 µM]	?	·	·
Cc1cc(NC(=O)C2CCN(C(=O)c3ncn4c3COC(c3ccc(F)cc3)C4)CC2)ccc1Cl (stereo not given)	2%	?	-21%	-3%	40µM*
C=CCN1C[C@@H]2C[C@@H](C(=O)NC)N(C(=O)CCc3ccccc3)c3cccc(c32)C1=O	?	?	-10%[57.5 µM]	·	·
COCCOC(=O)C1=C(C)N=C2SC=C(CC(=O)NCCc3ccccc3)N2C1c1ccccc1 (stereo not given)	i	?	50µM*	-3%	i
Cc1ccc(C(=O)N2CCC3(CC2)COc2ccccc2NC3=O)cc1	i	-3%	?	0%	i
CCN1c2cc(C(=O)NCc3cccc(C(F)(F)F)c3)ccc2C(=O)N2CCCCCC21 (stereo not given)	i	?	18µM*	?	i
O=Cc1ccccc1-c1cnc2ccccc2c1	-13%[88.5 µM]	79µM*	-25%[172 µM]	·	·
COc1ccccc1Nc1ccnc(N2CCC(N[S+](=O)([O-])c3ccc(C)cc3)CC2)n1	i	?	32µM*	·	·
Cn1ncc2c(C(=O)N3CCC(C#N)CC3)cc(-c3ccc(Cl)cc3Cl)nc21	-44%	-32%	?	·	·
SMILES	GPT2 inh	3T3 cytotox	HEK293 tox	hNpr1 antagonist	FLuc inh
Fc1ccc(CN2Cc3[nH]cnc3C[C@H]2c2nc(-c3ccc(Cl)cc3)no2)cc1	-13%[88.5 µM]	50µM*	63µM*	-20%[70.6 µM]	i
O=C(NCc1cccc(F)c1)C1CCCN1c1nccc(Nc2ccccc2F)n1 (stereo not given)	-9%	?	?	·	·
O=C(NCCOc1ccccc1)c1nc2c(o1)CCN(Cc1cccc(F)c1)CC2	1%[88.5 µM]	?	?	?	i
O=C(NC1CCN(C(=O)c2ccc(-c3cccs3)cc2)CC1)C1CC1	i	?	?	·	·
CO[C@H]1C(=O)N(C(C)C)[C@H]1C1CCN(C(=O)Cn2ccc(C)n2)CC1	3%	-1%	0%	0%	25µM*
CCN(CC)CC(=O)N1CCC(C(=O)Nc2ccc(-c3nc4ccccc4o3)cc2)CC1	5%	22µM*	22µM*	1%	i
CCCCNC(=O)c1ccc2c(c1)n(Cc1ccc(F)cc1)c(=O)c1ccnn12	i	?	?	-13%	i
Fc1ccc(-c2noc([C@@H]3Cc4nc[nH]c4CN3CCCc3ccccc3)n2)cc1Cl	-25%	?	?	-12%	?
CN(C)c1ccc(CN2CC[C@H](c3nc4ccc(C(F)(F)F)cc4[nH]3)C2)cc1	i	32µM*	32µM*	?	i
Cc1ccc(-c2cn3cc(C(=O)NCc4ccccn4)nc3s2)cc1	-8%	?	79µM*	·	·
Cc1ccc(CN2CC[C@@H]3CN(S(C)(=O)=O)[C@@H]3C2)c(C)c1	-3%	-26%	-9%	4%	i
O=C1NCCCCCN(C(=O)CC2CCCC2)[C@@H]2C[C@@H](C(=O)N3CCc4ccccc4C3)C[C@H]12	i	?	32µM*	-11%	i
CCN(CC)C(=O)C[C@@H]1CCNC[C@@H]1Cc1cc(-c2ccccc2)on1	0%[88.5 µM]	?	?	-1%[70.6 µM]	i
O=C1NC2(CCCN(Cc3cncs3)C2)COc2ccccc21 (stereo not given)	-8%	22µM*	28µM*	-6%	i
O=C(OCc1ccccc1)N1CCOCC12CCN(Cc1ccc(F)cc1)CC2	i	?	71µM*	-12%[70.6 µM]	i
O=C(NCCc1ccc(F)cc1)C1CCCCN1Cc1ccc(-c2ccsc2)cc1 (stereo not given)	i	32µM*	35µM*	·	·
CC1=C[C@@H](CNC(=O)c2ccccn2)[C@H](C(C)C)C[C@H]1CC(=O)N1CCN(C)CC1	1%[88.5 µM]	-6%[138 µM]	-12%[172 µM]	-2%[70.6 µM]	i
O=C(CC(c1cccc2c1OCO2)c1c[nH]c2ccccc12)NCc1ccccc1 (stereo not given)	i	?	?	-20%	i
COC1C(=O)N(c2cccc(F)c2)C12CCN(C(=O)c1cc3ccccc3[nH]1)CC2 (stereo not given)	i	?	32µM*	-3%	?
CCc1nc(-c2c3n(c(=O)n(CC(=O)Nc4cccc(F)c4)c2=O)CCCCC3)no1	?	-23%	-5%	0%	i
Cc1nn2c(c1-c1ccccc1Oc1ccccc1)N(C(=O)c1ccccc1)CCC2	-8%[88.5 µM]	45µM*	56µM*	-25%[70.6 µM]	i
COc1ccc(C2(C(=O)N3c4ccccc4CC3c3noc(C4CCOCC4)n3)CC2)cc1 (stereo not given)	-9%	?	?	-4%	25µM*
O=C(NCCc1ccc(Cl)cc1)C1CCc2nnc(-c3ccc(F)cc3)n21 (stereo not given)	-11%	-14%	-25%	·	·

Screening data from PubChem.
